In PubChem BioAssay (NCI):
This is part of a sample that, as a whole, favours compounds with a hit. Of some 79,000 tested, about 15% had one in any assay. Rule as the data show it: active = growth inhibition above about 70%; inactive = the rest. Where a SMILES comes first, the peptide text is derived from it. [ ]: non-standard residue; d: D form. The star is where a group is joined. ξ: configuration not given here. ξL = CC(C)CC(N)C(=O)O; ClAc = O=C(CCl)*

Experiments:
[1] = NCI Yeast Anticancer Drug Screen. Data for the rad50 strain (AID 155);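 also: 0% = growth of vehicle-only cultures of the same strain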; details: S. cerevisiae rad50 strain growth inhibition; at 50.0 µM; hits give high values
In short: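 A DNA repair-deficient yeast mutant serves as the test organism; compound-induced growth inhibition is calculated against vehicle-treated cells.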

[2] = NCI Yeast Anticancer Drug Screen. Data for the mec2-1 strain (AID 157); details: S. cerevisiae mec2-1 strain, at 50.0 µM, hits give high values
In short: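 Strain: mec2-1 (DNA repair/cell cycle alteration). Compound exposure, then growth measured; inhibition expressed relative to vehicle.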

[3] = NCI Yeast Anticancer Drug Screen. Data for the mlh1 rad18 strain (AID 175); details: S. cerevisiae mlh1 rad18 strain growth inhibition; at 50.0 µM; hits give high values
In short: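 Read-out is yeast growth inhibition, calculated against vehicle-only controls. The compound was applied to a strain engineered with DNA damage repair alterations.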

Measured: growth inhibition

CCN(CC)c1ccc(N=Cc2ccccc2S(=O)(=O)O)cc1
inactive: [1] 0.9% | [2] -11.4% | [3] 34%

O=C(Cc1nc2ccccc2[nH]c1=O)N/N=C/c1ccc2c(c1)CCC2
inactive: [1] -30.2% | [2] -28.6% | [3] -37.4%

O=Cc1ccc2c(c1Cl)C(=O)c1ccccc1C2=O
inactive: [1] 51% | [2] 43.2% | [3] 68.3%

CS(=O)(=O)c1ccc(NN)c(S(C)(=O)=O)c1
inactive: [1] -9.4% | [2] -10.3% | [3] 11.8%

CCO/C=C1\SC(=S)N(c2ccc(C(=O)O)cc2)C1=O
inactive: [1] -6.05% | [2] -16.3% | [3] 13.2%

CCn1c(C)[n+](CC)c2ccc(C(F)(F)F)cc21
inactive: [1] -6.4% | [2] -10.7% | [3] 14.9%

C=CCNC(=S)N/N=C\c1cc(OC)c(OC)c(OC)c1
inactive: [1] -18.8% | [2] -44.5% | [3] -34.6%

CCCCCCCCCCCCCCCC(C)(C)O
inactive: [1] -29% | [2] -27.6% | [3] 5.1%

CC(C)CC(NC(=O)CCl)C(=O)NCC(=O)O (stereo not drawn) (ClAc-[ξL]-Gly-OH)
inactive: [1] 8.05% | [2] 9.65% | [3] -3.75%

O=c1oc(-c2cccc([N+](=O)[O-])c2)nc2ccccc12
inactive: [1] 4.4% | [2] -10.2% | [3] 4.8%

CC1(O)CC2CC1C(C(=O)O)C2C(=O)O (stereo not drawn)
inactive: [1] -0.85% | [2] -27.6% | [3] -15.1%
